Laboratory results: PubChem BioAssay (EPA / NIEHS)
Results filed as inconclusive are left out. More than one record can exist for a structure, and the calls need not agree. The source made the active and inactive calls. How the source made its calls: active means hit-call score of the fitted dose curve at least 0.9, where 1 is the maximum; inconclusive means response in the unintended direction; inactive means score below 0.9.

Assay: Tanguay_ZF_120hpf_EYE_legacy: (Legacy) Oregon State University Tanguay Lab 120 Hour Post-fertilization zebrafish Assay for Eye Malformation (AID 2283636);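 further: binary presence or absence of eye malformation scored by brightfield in 120 hpf larvae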
Method: Tanguay_ZF_120hpf_legacy is a whole embryo, multiplexed endpoint assay using zebrafish larvae exposed for 120 hours post fertilization on a 96-well plate.Tanguay_ZF_120hpf_EYE_legacy is one of one assay component(s) measured or calculated from the Tanguay_ZF_120hpf_legacy assay. It is designed to make measurements of zebrafish development as detected with brightfield microscopy of developing zebrafish embryos.Data from the assay component Tanguay_ZF_120hpf_EYE_legacy was analyzed into 1 assay endpoints. This assay endpoint, Tanguay_ZF_120hpf_EYE_legacy, was analyzed in the positive analysis fitting direction relative to DMSO as the negative control and baseline of activity. Using a type of morphology reporter, gain-of-signal activity can be used to understand changes in developmentals as they relate to the whole embryo. To generalize the intended target to other relatable targets, this assay endpoint is annotated to the zebrafish development intended target family, where the subfamily is embryonic eye development.
Zebrafish husbandry: Tropical 5D wild-type adult zebrafish were housed in at an approximate density of 1000 per 100 gallon tank at the Sinnhuber Aquatic Research Laboratory, Oregon State University, Corvallis, OR. Each tank was kept at standard laboratory conditions of 28C on a 14-h light/10-h dark photoperiod in fish water consisting of reverse osmosis water supplemented with a commercially available salt (Instant Ocean). Spawning funnels were placed into the tanks the night prior, and embryos were collected and staged. To increase bioavailability, the chorion was enzymatically removed using pronase (63.6mg/ml, >/= 3.5U/mg, Sigma-Aldrich: P5147) at 4 hours post fertilization (hpf) using a custom automated dechorionator.Chemical exposures: Six hpf dechorionated embryos were placed 1 embryo per well in a 96-well plate prefilled with 90 ul of EM using automated embryo placement systems (AEPS). Ten microliters of each row of dilution plate 2 was added to 2 exposure plates. The final DMSO concentration used was 0.64% (vol/vol). Thirty-two embryos were also exposed to 5uM trimethyltin chloride (positive control). Plates were sealed to prevent evaporation and foil covered to reduce light exposure and kept in a 28C incubator. Embryos were statically exposed until 120 hpf. At 24 hpf, embryos were assessed for photomotor response using a custom photomotor response analysis tool (PRAT) and for developmental toxicity endpoints (MO24: mortality at 24 hpf, DP: developmental progression, SM: spontaneous movement, and NC: notochord distortion). At 120 hpf, locomotor activity was measured using Viewpoint Zebralab and assessed for 18 endpoints. Zebrafish acquisition and analysis program (ZAAP), a custom program designed to inventory, acquire, and manage zebrafish data, was used to collect developmental endpoints as either present or absent (i.e., binary responses were recorded). If mortality occurred for an embryo (at either 24 or 120 hpf), the non-mortality endpoints were not measured.

Compound | AC50 | outcome
O=C1C2(Cl)C3(Cl)C4(Cl)C(Cl)(Cl)C5(Cl)C3(Cl)C1(Cl)C5(Cl)C24Cl (stereo not given) | 79.7 µM (active) | –
O=c1[nH]c(=O)[nH]c(=O)[nH]1 | – | inactive
O=C(Nc1ccc2[nH]ccc2c1)c1cc2cc(F)ccc2n1Cc1cccc(F)c1 | – | inactive
Cn1sc(Cl)cc1=O | – | inactive
COc1cc(-c2ccc(N)c(OC)c2)ccc1N | 57 µM (active) | inactive
CN(C)N=O | – | inactive
O=C(O)C(Cl)(Cl)Cl | – | inactive
CCCCCCCCc1ccc(O)cc1 | – | inactive
O=C(O)C(F)(F)C(F)(F)C(F)(F)C(F)(F)C(F)(F)C(F)(F)C(F)(F)C(F)(F)C(F)(F)C(F)(F)F | – | inactive
CC12CC1(C)C(=O)N(c1cc(Cl)cc(Cl)c1)C2=O (stereo not given) | – | inactive
CCOP(=S)(OCC)Oc1nc(Cl)c(Cl)cc1Cl | – | inactive
C=C(C)C(=O)[O][Sn]([CH2]CCC)([CH2]CCC)[CH2]CCC | – | inactive
CC(C)(C)CC(C)(C)c1ccc(O)cc1 | – | inactive
CCC(=O)C(CC(C)N(C)C)(c1ccccc1)c1ccccc1 (stereo not given) | – | inactive
CC(C)(C)c1cc(O)ccc1O | – | inactive
CCN1CCC2(CC1)COc1cc3c(cc12)N(C(=O)c1ccc(-c2ccc(-c4nnc(C)o4)cc2C)cc1)CC3 | – | inactive
CCOP(=S)(OCC)SCSP(=S)(OCC)OCC | – | inactive
NC(=O)O | – | inactive
CC(C)(OO)c1ccccc1 | – | inactive
CC(=O)[O][Hg][c]1ccccc1 | – | inactive
C=CC(=O)OCCCCCC(C)C | – | inactive
ClC1(Cl)C2(Cl)C3(Cl)C4(Cl)C(Cl)(Cl)C5(Cl)C3(Cl)C1(Cl)C5(Cl)C24Cl (stereo not given) | – | inactive
O=C(O)C(F)(F)C(F)(F)C(F)(F)C(F)(F)C(F)(F)C(F)(F)F | – | inactive
O=[N+]([O-])c1ccc(O)c([N+](=O)[O-])c1 | – | inactive
CC(C)(c1ccccc1)c1ccc(O)c(C(C)(C)c2ccccc2)c1 | – | inactive
C[C@]12CCC(=O)C[C@@H]1CC[C@@H]1[C@@H]2CC[C@]2(C)[C@@H](O)CC[C@@H]12 | – | inactive
C[C@@H]1C[C@@H]([C@H](O)CC2CC(=O)NC(=O)C2)C(=O)[C@@H](C)C1 | – | inactive
Cc1ccccc1N | – | inactive
CCC(C)(C)c1ccc(O)c(C(C)(C)CC)c1 | – | inactive
